Data on eight compounds can be found in PubChem BioAssay (Tox21).

Assay [1] in a line: Nuclear factor erythroid 2-related factor 2/antioxidant responsive element (Nrf2/ARE) small molecule agonists: qHTS cell viability counter screen in human keratinocytes (AID 1919968; active = well fitted curve in the direction sought with a large enough effect in the repeat runs; an effect the other way counts as inactive or inconclusive; note: nearly all actives have a fitted effect of over 55% in size; note: potency is the fitted concentration of half-maximal effect). The method, boiled down:
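KeratinoSens cells (HaCaT keratinocytes stably carrying an ARE-luciferase reporter) were seeded at 1,500 cells/well and rested 5 h at 37 C/5% CO2. They were then exposed to compounds in DMSO for 23 h. Viability was read by CellTiter-Fluor fluorescence after 1 h.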
Background: qHTS replaces the single test concentration by a dilution series.

Assay [2] is described as follows: Nuclear factor erythroid 2-related factor 2/antioxidant responsive element (Nrf2/ARE) small molecule agonists: luciferase reporter gene qHTS assay in human keratinocytes (AID 1919969). Note: nearly all actives have a fitted effect of over 35% in size. On the technique in general: A reporter such as luciferase makes a cellular process visible.
For assay [3], the target named is Gonadotropin-releasing hormone receptor (Homo sapiens) (UniProt P30968). Description: Human gonadotropin-releasing hormone receptor (GnRHR) small molecule agonists, calcium flux assay in GnRHR-HEK293 cells (AID 1920063). Note: nearly all actives have a fitted effect of over 35% in size. The procedure, abridged: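 HEK293 cells stably expressing human GnRHR were plated 18 h at 37 °C, loaded with calcium dye 1 h at 37 °C, then given compound in agonist mode; fluorescence (Ex/Em 480/540) read kinetically for 3 min at 1 s intervals.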
On the technique in general: A change in cytosolic calcium serves as a functional read-out for many receptors and channels.

In assay [4] the target is KiSS-1 receptor (Homo sapiens) (UniProt Q969F8). The assay can be described thus: Human kisspeptin (KISS1R) small molecule agonists, calcium flux assay in KISS1R-HEK293 cells (AID 1920064; active = well fitted curve in the direction sought with a large enough effect in the repeat runs; an effect the other way counts as inactive or inconclusive). The procedure, abridged: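 HEK293 cells stably expressing human KISS1R were plated 18 h at 37 °C, loaded with calcium dye for 1 h at 37 °C, then given compound by pin tool. Fluorescence (Ex/Em 480/540) was read kinetically for 3 min.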

Assay [5] is described as follows: G protein-coupled receptor (GPCR) small molecule agonists, calcium flux assay: HEK293 wild type cell line counter screen (AID 1920065). The method, boiled down:
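Cells were plated and cultured 18 h at 37 C/5% CO2, then loaded with calcium dye for 1 h at 37 C. Compounds in DMSO were pin-transferred in agonist mode, and fluorescence (Ex/Em 480/540) was read kinetically for 3 min at 1 s intervals.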

Assay [6] in a line: p53 small molecule agonists, cell-based qHTS assay with human liver microsomes (AID 1963577). The procedure, abridged: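 In this qHTS, p53 response-element beta-lactamase cells receive test compound together with a microsome/NADPH activating system (0.5 mg/mL final each) and are incubated 16 h at 37 C before LiveBLAzer fluorescence detection.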
Assay [7] in a line: p53 small molecule agonists, cell-based qHTS assay with rat liver microsomes (AID 1963578). The method, boiled down:
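Agonist mode in p53RE-bla reporter cells, with compounds co-incubated 16 h at 37 C alongside 0.5 mg/mL rat liver microsomes and 0.5 mg/mL NADPH (final), followed by a 2 h LiveBLAzer detection step.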

Assay [8] can be described thus: p53 small molecule agonists, cell-based qHTS assay with human liver microsomes: qHTS cell viability counter screen (AID 1963579). Note: nearly all actives have a fitted effect of over 45% in size. The method, boiled down:
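Metabolically activated exposure: compounds, human liver microsomes and NADPH (0.5 mg/mL final apiece) were added to p53RE-bla cells seeded 5 h earlier, left 16 h at 37 C, and then assessed for viability by CellTiter-Glo luminescence.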

Assay [9] can be described thus: p53 small molecule agonists, cell-based qHTS assay with rat liver microsomes: qHTS cell viability counter screen (AID 1963580). Note: nearly all actives have a fitted effect of over 45% in size. The procedure, abridged:
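p53RE-bla HCT-116 cells were exposed 16 h at 37 C to compounds with rat liver microsomes (0.5 mg/mL) and NADPH (0.5 mg/mL). Viability was measured in the same wells as ATP content by CellTiter-Glo luminescence.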

The nature of assay [10]: p53 small molecule agonists, cell-based qHTS assay: qHTS cell viability counter screen (AID 1963581). Note: nearly all actives have a fitted effect of over 45% in size. The method, boiled down:
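p53RE-bla HCT-116 cells were exposed to compounds for 16 h at 37 C; after the beta-lactamase FRET read in the same wells, CellTiter-Glo was added and luminescence (intracellular ATP) read after 30 min at room temperature.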

A short description of assay [11]: p53 small molecule agonists, cell-based qHTS assay (AID 1963582; active = well fitted activation curve with a large enough effect in the signal ratio in the repeat runs, not every such curve was filed as active; the % refers to the signal ratio). The method, boiled down:
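p53RE-bla beta-lactamase reporter cells rested 5 h at 37 C/5% CO2, then received compounds in DMSO by pin transfer and were incubated 16 h at 37 C. LiveBLAzer B/G FRET substrate was loaded for 2 h at room temperature before fluorescence reading.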

Assay [12] concerns the target 5-hydroxytryptamine receptor 2A (Homo sapiens) (UniProt P28223). Description: 5-hydroxytryptamine receptor 2A (HTR2A) small molecule antagonists, cell-based qHTS assay (AID 1963586). Note: nearly all actives have a fitted effect of over 45% in size. The method, boiled down:
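Antagonist-mode intracellular calcium assay: DOI (4 nM) added after 5 min compound pre-incubation at room temperature to dye-loaded HTR2A-CHO cells. Fluorescence followed for 3 min, sampled every second.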

The target is the same in assay [13]. The assay can be described thus: 5-hydroxytryptamine receptor 2A (HTR2A) small molecule agonists, cell-based qHTS assay (AID 1963587). Note: nearly all actives have a fitted effect of over 30% in size. The method, boiled down: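 CHO cells stably expressing human HTR2A, plated 18 h, loaded with calcium dye 1 h at 37 C. Agonist mode: compounds added and intracellular calcium fluorescence recorded kinetically for 2 min at 1 sec intervals.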

The target of assay [14] is Muscarinic acetylcholine receptor M1 (Homo sapiens) (UniProt P11229). The assay can be described thus: Cholinergic receptor muscarinic 1 (CHRM1) small molecule antagonists, cell-based qHTS assay (AID 1963588). Note: nearly all actives have a fitted effect of over 40% in size. The method, boiled down:
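CHRM1-CHO calcium-flux assay, antagonist mode. Cells were seeded 18 h, dye-loaded 1 h at 37 C and given compound for 5 min at RT, then acetylcholine was added at 50nM. FDSS fluorescence was read 3 min; 15 concentrations, three runs.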

The target is the same in assay [15]. Description: Cholinergic receptor muscarinic 1 (CHRM1) small molecule agonists, cell-based qHTS assay (AID 1963589). Note: nearly all actives have a fitted effect of over 35% in size. The procedure, abridged:
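CHO cells stably expressing human CHRM1, seeded 18 h at 37 C/5% CO2, dye-loaded 1 h at 37 C, then given compound in agonist mode; intracellular calcium fluorescence read kinetically at 1 s intervals. Fifteen concentrations, three independent runs.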

Assay [16] in a line: cAMP Responsive Elements (CRE) small molecule agonists, cell-based qHTS assay (AID 1963590). The method, boiled down: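 CRE-bla HEK 293T cells in DMEM with 10% dialyzed FBS, NEAA, pyruvate and 25 mM HEPES were plated 18 h at 37 C/5% CO2, then exposed to compounds in DMSO for 3 h before LiveBLAzer B/G FRET substrate addition.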
Assay [17] in a line: cAMP Responsive Elements (CRE) small molecule antagonists, cell-based qHTS assay (AID 1963591; active = well fitted inhibition curve with a large enough effect in the signal ratio in the repeat runs, not every such curve was filed as active; the % refers to the signal ratio). The procedure, abridged:
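CRE-bla HEK293T cells were plated 18 h at 37 °C/5% CO2, pinned with compound in DMSO, then stimulated with NKH477 at 0.25 uM final for 3 h. LiveBLAzer B/G FRET substrate was added and plates incubated 2 h at room temperature.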

For assay [18], the target named is Beta-2 adrenergic receptor (Homo sapiens) (UniProt P07550). The assay can be described thus: Adrenergic beta2 receptor (ADRB2) small molecule antagonists, cell-based qHTS assay (AID 1963592). Note: series mostly up to about 92 µM; nearly all actives have a fitted effect of over 50% in size. The procedure, abridged: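 Cells (CHO, stable ADRB2 overexpression) incubated 18-20hr at 37C; compounds added from DMSO; agonist mix (1nM isoproterenol, 100uM IBMX, 25uM Ro-20-1724) added; 0.5hr RT; d2-cAMP and anti-cAMP-cryptate added; 1hr RT; 665/615 nm read.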

Assay [19] shares this target. Description: Adrenergic beta2 receptor (ADRB2) small molecule agonists, cell-based qHTS assay (AID 1963593).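 Note: CHO cells stably overexpressing human ADRB2.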 The method, boiled down: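 CHO cells stably over-expressing ADRB2 were plated overnight at 37C, then dosed with compounds plus a stimulation mix containing 100uM IBMX and 25uM Ro-20-1724 for 0.5hr at room temperature. cAMP was measured by HTRF competition, 1hr.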

Assay [20] has as its target D(2) dopamine receptor (Homo sapiens) (UniProt P14416). The assay can be described thus: Dopamine D2 receptor (DRD2) small molecule agonists, cell-based qHTS assay (AID 1963594). Note: nearly all actives have a fitted effect of over 35% in size. The method, boiled down:
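HEK293 cells stably expressing human DRD2, pre-treated with PDE inhibitor Ro20-1724 (0.1 mM final) and compound 10 min at room temperature, then stimulated with NKH477 (200nM […]) for 30 min. cAMP read by HTRF (665/620 nm).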

Results filed as inconclusive are left out. The source made the active and inactive calls. Unless noted, calls come from the whole dose curve.

Sequence of Muscarinic acetylcholine receptor M1 (Homo sapiens) (P11229 whole entry, looked up): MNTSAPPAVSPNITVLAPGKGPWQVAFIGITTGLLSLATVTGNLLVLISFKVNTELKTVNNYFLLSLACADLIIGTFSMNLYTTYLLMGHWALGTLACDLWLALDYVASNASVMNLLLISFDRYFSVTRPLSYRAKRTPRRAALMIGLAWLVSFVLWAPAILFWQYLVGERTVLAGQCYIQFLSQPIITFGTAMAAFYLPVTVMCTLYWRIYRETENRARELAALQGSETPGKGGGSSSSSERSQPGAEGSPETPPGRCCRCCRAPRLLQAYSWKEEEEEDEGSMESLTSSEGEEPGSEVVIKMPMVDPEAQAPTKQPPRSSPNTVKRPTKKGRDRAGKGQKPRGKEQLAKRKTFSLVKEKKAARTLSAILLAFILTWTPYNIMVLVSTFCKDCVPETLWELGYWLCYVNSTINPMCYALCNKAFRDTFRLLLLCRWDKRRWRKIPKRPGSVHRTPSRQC
Sequence of 5-hydroxytryptamine receptor 2A (Homo sapiens) (P28223 whole entry, looked up): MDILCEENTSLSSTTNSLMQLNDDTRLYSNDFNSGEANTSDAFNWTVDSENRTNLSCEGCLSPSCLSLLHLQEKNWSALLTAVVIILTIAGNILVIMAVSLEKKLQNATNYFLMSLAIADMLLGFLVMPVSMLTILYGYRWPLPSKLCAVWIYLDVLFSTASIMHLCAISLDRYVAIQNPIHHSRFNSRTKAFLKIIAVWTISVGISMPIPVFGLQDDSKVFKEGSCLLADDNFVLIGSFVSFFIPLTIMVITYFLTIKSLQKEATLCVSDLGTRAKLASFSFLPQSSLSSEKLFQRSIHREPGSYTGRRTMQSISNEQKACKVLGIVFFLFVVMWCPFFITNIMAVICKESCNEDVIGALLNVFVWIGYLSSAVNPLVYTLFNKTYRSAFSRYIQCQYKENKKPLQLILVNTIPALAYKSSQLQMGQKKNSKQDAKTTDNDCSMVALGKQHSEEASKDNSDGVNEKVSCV
Sequence of Gonadotropin-releasing hormone receptor (Homo sapiens) (P30968 whole entry, looked up): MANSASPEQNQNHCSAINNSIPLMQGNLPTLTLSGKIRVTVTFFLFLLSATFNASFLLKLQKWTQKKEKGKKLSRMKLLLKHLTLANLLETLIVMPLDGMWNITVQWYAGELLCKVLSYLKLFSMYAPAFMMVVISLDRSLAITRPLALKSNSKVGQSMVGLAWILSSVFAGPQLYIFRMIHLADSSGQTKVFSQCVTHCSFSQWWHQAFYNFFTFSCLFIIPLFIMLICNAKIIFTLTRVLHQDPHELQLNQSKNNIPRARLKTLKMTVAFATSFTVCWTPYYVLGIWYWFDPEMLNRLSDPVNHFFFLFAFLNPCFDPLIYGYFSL
Sequence of Beta-2 adrenergic receptor (Homo sapiens) (P07550 whole entry, looked up): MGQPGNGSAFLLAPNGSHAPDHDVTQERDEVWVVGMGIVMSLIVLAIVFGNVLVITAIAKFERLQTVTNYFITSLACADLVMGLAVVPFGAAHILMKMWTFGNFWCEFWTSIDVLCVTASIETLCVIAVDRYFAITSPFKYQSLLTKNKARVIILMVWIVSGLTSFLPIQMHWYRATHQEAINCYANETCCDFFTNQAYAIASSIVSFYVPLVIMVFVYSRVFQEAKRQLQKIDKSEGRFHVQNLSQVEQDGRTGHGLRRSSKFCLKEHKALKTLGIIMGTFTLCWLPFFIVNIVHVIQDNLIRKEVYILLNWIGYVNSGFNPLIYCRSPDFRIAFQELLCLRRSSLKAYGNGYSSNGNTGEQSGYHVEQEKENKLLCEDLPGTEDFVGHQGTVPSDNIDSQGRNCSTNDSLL
Sequence of KiSS-1 receptor (Homo sapiens) (Q969F8 whole entry, looked up): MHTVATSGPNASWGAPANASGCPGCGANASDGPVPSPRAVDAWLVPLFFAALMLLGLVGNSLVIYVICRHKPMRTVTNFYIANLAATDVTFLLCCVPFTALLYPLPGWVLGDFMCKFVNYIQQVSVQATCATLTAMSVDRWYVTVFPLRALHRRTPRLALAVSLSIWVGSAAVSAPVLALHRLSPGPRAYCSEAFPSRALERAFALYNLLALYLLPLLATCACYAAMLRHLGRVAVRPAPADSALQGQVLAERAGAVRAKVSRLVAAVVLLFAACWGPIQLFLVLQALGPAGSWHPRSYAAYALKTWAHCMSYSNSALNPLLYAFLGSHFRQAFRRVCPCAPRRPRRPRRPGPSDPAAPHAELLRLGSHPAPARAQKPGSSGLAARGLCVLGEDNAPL
Sequence of D(2) dopamine receptor (Homo sapiens) (P14416 whole entry, looked up): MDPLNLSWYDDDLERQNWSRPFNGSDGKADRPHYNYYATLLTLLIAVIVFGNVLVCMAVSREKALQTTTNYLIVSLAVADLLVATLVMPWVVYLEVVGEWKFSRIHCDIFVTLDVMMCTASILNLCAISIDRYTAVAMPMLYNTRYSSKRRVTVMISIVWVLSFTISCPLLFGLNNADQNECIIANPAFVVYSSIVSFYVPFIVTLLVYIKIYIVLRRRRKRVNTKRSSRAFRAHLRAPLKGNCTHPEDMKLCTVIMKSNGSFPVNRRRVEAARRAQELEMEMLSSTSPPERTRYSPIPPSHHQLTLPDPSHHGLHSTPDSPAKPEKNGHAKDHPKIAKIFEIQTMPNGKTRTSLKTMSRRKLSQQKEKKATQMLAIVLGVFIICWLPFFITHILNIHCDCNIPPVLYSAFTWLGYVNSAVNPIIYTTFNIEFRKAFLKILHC

For the compound `C1CN(CCOCCN2CCOCC2)CCO1`, the Potency entry in [1], in assay [2], in assay [3], in assay [4], in assay [5] and in assay [6] was “inactive” in each case. Moreover, the Potency entry in assay [7], in [8], in assay [9], in [10], in [11] and in assay [12] was “inactive” each time. The Potency result in assay [13], in [14], in assay [15], in assay [16], in assay [17] and in assay [18] was “inactive” in each case. Further, the Potency entry in assay [19] and in assay [20] was “inactive” in each case.
Regarding `CC(C)CCCCCOC(=O)CCS`, the Potency entry in [1], in assay [2], in assay [3], in assay [4], in assay [5] and in [6] was “inactive” in each case. For the same compound, the Potency result in [7], in assay [8], in [9], in [10], in [11] and in assay [12] was “inactive” each time. Also, the Potency result in assay [13], in assay [14], in assay [15], in [16], in assay [17] and in [18] was “inactive” throughout. The Potency entry in assay [19] and in [20] was “inactive” each time.
For the compound `O=C(O)CCc1ccccc1`, the Potency result in assay [1], in [2], in assay [3], in [4], in assay [5] and in [6] was “inactive” each time. Moreover, the Potency entry in assay [7], in [8], in assay [9], in assay [10], in assay [11] and in [12] was “inactive” each time. Moreover, the Potency entry in [13], in assay [14], in assay [15], in [16], in assay [17] and in assay [18] was “inactive” throughout. Further, the Potency entry in assay [19] and in [20] was “inactive” throughout.
With `COc1ccc2cc3[n+](cc2c1OC)CCc1cc2c(cc1-3)OCO2`, in assay [1], the Potency is 4.22 µM (active). In addition, the Potency entry in [2], in [3], in [4], in assay [5], in [6] and in assay [7] was “inactive” in each case. For the same compound, the Potency entry in assay [8] and in assay [9] was “inactive” each time.
For `CCOC(=O)c1ccc(OCCN2C[C@H](O)[C@@H](O)[C@H](O)[C@H]2CO)cc1`, the Potency entry in assay [1], in assay [2], in [3], in assay [4], in [5] and in assay [6] was “inactive” in each case. Also, the Potency result in assay [7], in assay [8], in assay [9], in assay [10], in [11] and in assay [12] was “inactive” in each case. The Potency entry in assay [13], in assay [14], in assay [15], in assay [16], in assay [17] and in assay [18] was “inactive” throughout. In addition, the Potency entry in assay [19] and in [20] was “inactive” in each case.
For `Cc1ncc(CSSCc2cnc(C)c(O)c2CO)c(CO)c1O`, the Potency entry in [1], in [2], in [3], in assay [4], in assay [5] and in [6] was “inactive” in each case. Also, the Potency entry in assay [7], in [8], in [9], in [10], in assay [11] and in assay [12] was “inactive” each time. Moreover, the Potency result in assay [13], in assay [14], in [15], in assay [16], in assay [17] and in assay [18] was “inactive” in each case. The Potency result in assay [19] and in [20] was “inactive” in each case.
Consider `CCC(C)(C)CC`, for which the Potency entry in assay [1], in [2], in assay [3], in assay [4], in assay [5] and in assay [6] was “inactive” in each case. In addition, the Potency entry in [7], in [8], in assay [9], in assay [10], in [11] and in assay [12] was “inactive” in each case. Besides, the Potency entry in assay [13], in assay [14], in [15], in assay [16], in [17] and in [18] was “inactive” throughout. The Potency result in assay [19] and in [20] was “inactive” in each case.
As for `Cc1ccccc1S(=O)(=O)O`, the Potency result in assay [1], in [2], in [3], in assay [4], in assay [5] and in assay [6] was “inactive” in each case. Further, the Potency result in assay [7], in assay [8], in [9], in [10], in [11] and in [12] was “inactive” in each case. The Potency result in assay [13], in [14], in [15], in assay [16], in assay [17] and in assay [18] was “inactive” each time. Besides, the Potency result in [19] and in assay [20] was “inactive” throughout.
